Measurements taken from PubChem BioAssay AID2284205 (EPA ToxCast).
The source made the active and inactive calls. How the source made its calls: active means hit-call score of the fitted dose curve at least 0.9, where 1 is the maximum; inactive means score below 0.9.

Biological target: Peroxisome proliferator-activated receptor gamma (Homo sapiens) (UniProt P37231)
Test: ERF_TW_NR_hPPARG: Eurofins (ERF) Nuclear Receptor (NR) Radioligand Binding LeadHunter Assay for human Peroxisome Proliferator-activated Receptor gamma (PPARg) Agonism, conducted at Taiwan lab site
Protocol: ERF_TW_NR_hPPARG is a biochemical, single-readout assay that uses extracted gene-proteins in a cell-free assay. Measurements were taken 24 hour after chemical dosing in a 96-well plate. See PPARgamma Human NHR Binding (Agonist Radioligand) Assay, Panlabs.ERF_TW_NR_hPPARG is an assay component calculated from the ERF_TW_NR_hPPARG assay. It is designed to measure radioligand binding using a type of binding reporter as detected by scintillation counting with radiometry technology.Data from the assay component ERF_TW_NR_hPPARG was analyzed at the assay endpoint, ERF_TW_NR_hPPARG, in the positive analysis fitting direction relative to DMSO as the negative control and baseline of activity. Using a type of binding receptor, gain-of-signal activity can be used to understand changes in binding receptor as they relate to gene PPARG.To generalize the intended target to other relatable targets, this assay endpoint is annotated to the nuclear receptor intended target family, where the subfamily is non-steroidal.
Human recombinant PPARgamma-LBD expressed in insect cells are used in modified Tris-HCl buffer pH 7.2. A 0.03 ug aliquot is incubated with 5 nM [3H]Rosiglitazone and 1 ug anti-GST antibody for 24 hours at 4C. Non-specific binding is estimated in the presence of 10 uM rosiglitazone. Receptors are counted to determine [3H]Rosiglitazone specifically bound. […]

Chain of Peroxisome proliferator-activated receptor gamma (Homo sapiens) (P37231 whole entry, looked up): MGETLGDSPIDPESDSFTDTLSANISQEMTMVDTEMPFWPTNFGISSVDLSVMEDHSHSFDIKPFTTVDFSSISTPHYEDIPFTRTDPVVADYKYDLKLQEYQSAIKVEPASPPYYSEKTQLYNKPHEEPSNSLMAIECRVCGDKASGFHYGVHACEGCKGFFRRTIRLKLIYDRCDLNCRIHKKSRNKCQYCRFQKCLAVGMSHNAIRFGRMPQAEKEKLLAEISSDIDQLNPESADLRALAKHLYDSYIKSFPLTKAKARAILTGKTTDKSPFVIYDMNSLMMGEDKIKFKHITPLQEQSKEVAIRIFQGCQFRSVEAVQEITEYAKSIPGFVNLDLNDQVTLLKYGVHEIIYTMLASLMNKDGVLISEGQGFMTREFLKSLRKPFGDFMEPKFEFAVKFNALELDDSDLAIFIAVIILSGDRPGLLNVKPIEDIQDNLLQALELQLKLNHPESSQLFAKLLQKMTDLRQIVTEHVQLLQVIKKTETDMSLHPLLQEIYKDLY

Structure (SMILES) | AC50
COC(=O)C(F)(F)C(F)(F)OC(F)(C(F)(F)F)C(F)(F)OC(F)=C(F)F (configuration not stated) | 3.72 µM (active)
O=C(O)C(F)(F)C(F)(F)C(F)(F)C(F)(F)C(F)(F)C(F)(F)C(F)(F)C(F)(F)F | 18.6 µM (active)
